Compound activity (PubChem)
In the library only some 2.2% were active in any assay of this set; here they are far more common.
Abeta yeast res = qHTS for compounds that reverse cellular toxicity of Amyloid beta (A-beta) peptide in yeast: Primary Screen. yeast expressing A-beta42, growth rescue, OD600, 48 h; response scale: 0% DMSO, 100% iron-clioquinol control. Potency, µM (doses to about 46.1 µM), hits mostly activators. hit rate 0.063% among 410,000; also: nearly all actives have a fitted effect of over 55% in size
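Yeast A-beta toxicity model in growth medium with pinned compounds, 48 h at 30 C; growth read as absorbance at 600 nm. Normalized to FeCl3/clioquinol equimolar mix (positive) and DMSO (negative).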
TDP-43 yeast inh = qHTS of TDP-43 Inhibitors; TDP-43 expressing yeast growth rescue, BacTiter-Glo, 24 h; Potency, µM (doses to about 46.1 µM), without a hit: at the top dose growth rescue (activation), most hits filed as activators; hit rate 1.8% among 410,000; AID 652104, 2013; also: % of control where 0% means no effect; nearly all actives have a fitted effect of over 50% in size
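Readout is BacTiter-Glo luminescence of cell growth, so inhibitors register as activators. TDP-43-expressing yeast at OD600=0.02 in galactose medium, after raffinose pregrowth to mid-log, were incubated with compound for 24 hr at 30 deg C.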
aSyn rescue = qHTS of alpha-syn Inhibitors; Yeast expressing alpha-synuclein, growth rescue, BacTiter-Glo, 24 h; Potency, µM (highest dose often 46.1 µM), inactives show top-dose growth rescue (activation), most hits filed as activators; hit rate 0.14% among 370,000; AID 652106, 2013; also: % of control where 0% means no effect; nearly all actives have a fitted effect of over 65% in size
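Galactose-induced alpha-syn yeast (OD600=0.02, raffinose-pregrown) + pinned cpd, 24 hr, 30 deg C; growth by BacTiter-Glo luminescence. Growth restoration scores as activation.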
Mito fusion yeast = qHTS Assay for Small Molecule Inhibitors of Mitochondrial Division or Activators of Mitochondrial Fusion; S. cerevisiae fusion-defective mutant growth rescue, CellTiterGlo 48 h; Potency, µM (doses to about 46.1 µM), without a hit: at the highest dose growth rescue (activation), usual class: activators; hit rate 0.23% among 320,000; also: % of control where 0% means no effect; nearly all actives have a fitted effect of over 45% in size
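Read-out: ATP-based luminescence (CellTiterGlo, 10 min ambient) reporting growth of fusion-defective ts yeast after 48 hours at 37C on glycerol/ethanol YPEG medium in the presence of compound.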
FUS yeast rescue = qHTS for Suppressors of FUS Proteinopathy: Primary screen using FUS-linked yeast assay; AID 1347120, 2019; Potency, µM (top dose mostly 76.6 µM), hits mostly activators; hit rate 0.24% among 390,000; S. cerevisiae FUS-expressing, growth rescue, OD600, 24 h;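 also: plate controls were DMSO vehicle for no effect and reference control for full effect; nearly all actives have a fitted effect of over 55% in size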
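Absorbance at 600 nm, taken 24hr after compound addition, measured rescue of FUS-yeast growth at 30C. Induction used 2% galactose with seeding at OD 0.005. Controls: CP55940 from 92uM final, DMSO only.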
Numbers without * were called inactive; i = inactive; ? = inconclusive; / = no result shown; [ ] = dose if it differs, or a comment. Calls follow the shape of the dose curve; as a rule, active = well fitted curve in the direction sought with a large enough effect; inconclusive = small, poorly fitted or top-dose-only effect, or another doubt; inactive = no such curve, though single readings can be large; an effect the other way counts as inactive or inconclusive. Potency is read from the fitted curve at half-maximal effect.

SMILES	Abeta yeast res	TDP-43 yeast inh	aSyn rescue	Mito fusion yeast	FUS yeast rescue
O=C(Nc1cccc(F)c1)N1CCc2nc(NCc3cccc(Oc4ccccc4)c3)ncc2C1	i	16µM*	7%	/	i
Cc1cccc(C(=O)O/N=C(/c2ccccc2)c2ccncc2)c1	i	7.1µM*	?	?	i
C=CCN1C(C(=O)OC)CN(Cc2cn(Cc3ccc(F)cc3)nn2)CCS1(=O)=O (stereo not drawn)	/	/	/	/	i
CCn1c(SCc2nc(-c3ccccc3)no2)nnc1-c1cccs1	i	13µM*	6%	4%	i
C[C@@H]1COc2cc(Br)ccc2S(=O)(=O)N1Cc1cn(Cc2ccc(Cl)cc2)nn1	/	/	/	/	i
COc1cc(CCC(=O)Nc2ccc(Cl)c(C(F)(F)F)c2)cc(OC)c1OC	i	20%	-6%	-8%	/
CCOc1ccc(CCN2C(=O)C(=O)N([C@@H](Cc3ccccc3)CN3CCC[C@H]3CN3C(=O)C(=O)NC[C@@H]3Cc3ccccc3)C[C@@H]2Cc2ccc(O)cc2)cc1	i	7%	0%	/	16µM*
CCOc1ccc(Nc2ncnc3c2nc2n3CCCCC2)cc1	i	13µM*	/	/	i
CCCCn1c(SCc2nc3ccccc3s2)nc2cc(S(N)(=O)=O)ccc21	i	-24%	-4%	0%	22µM*
Cc1ccc(C2=NCN(c3ccc(C(=O)O)cc3)C(=S)N2)cc1	/	/	/	-5%	/
c1ccc(-c2ccccc2-c2nc(-c3ccncc3)no2)cc1	i	?	16%	-30%	i
COc1ccc(N)cc1C#N	i	5%	-2%	-4%	i
COc1ccc(NC(=O)c2ccco2)cc1NC(=O)c1cccc(OC(C)C)c1	i	13µM*	1%	7%	i
O=C(Nc1nc2ccccc2s1)C1c2ccccc2Oc2ccccc21	i	10µM*	-15%	?	i
Clc1cccc2sc(N3CCOCC3)nc12	i	23%	6%	/	i
CC1(C)Cc2ccccc2C(/C(=N\Nc2cccc(Cl)c2)C(N)=O)=N1	i	16µM*	17%	0%	?
COc1ccc(OC)c(-c2nn(-c3ccccc3)cc2C(=O)N2CCc3ccccc3C2)c1	i	13µM*	-2%[1.84 µM]	?	?
O=c1c2sccc2nc(SCc2ccc([N+](=O)[O-])cc2)n1Cc1ccccn1	i	22µM*	3%	27%	/
CCOC(=O)N1C(=O)C[C@](Sc2ccc(OC)cc2)(C(=O)N2CCN(c3ncccn3)CC2)[C@H]1c1ccc(OC)cc1	/	/	/	/	i
CCOC(=O)NN=C1c2ccccc2-c2ccccc21	i	5µM*	-1%	-4%	i
CC1CCC2(CC1)CCN(CCCOC(=O)Nc1cccc(C(F)(F)F)c1)C2=O (stereo not drawn)	/	/	/	/	i
COc1ccc(-c2nc(C)c(CCNC(=O)c3ccco3)s2)cc1	i	16µM*	-10%	/	i
CC(=O)N1CCc2c(sc3c2c(=O)n(Cc2ccccc2)c(=O)n3Cc2ccccc2F)C1	i	17%	/	/	i
CCOC(=O)CNC(=O)CSc1nc(-c2ccc(OC)cc2)ns1	i	25µM*	17%	3%	i
O=C(Nc1ccccn1)c1cccc(S(=O)(=O)N2CCCCC2)c1	i	16%	8%	1%	i
SMILES	Abeta yeast res	TDP-43 yeast inh	aSyn rescue	Mito fusion yeast	FUS yeast rescue
Cc1cccc(C)c1NS(=O)(=O)c1ccc(-c2cnc(C3CC3)o2)cc1	i	25µM*	?	-11%	i
COc1ccccc1NC(=S)N1CCN(c2cccc(C)c2C)CC1	?	18µM*	0%	1%	i
CSc1ccc(NC(=O)C2(C)CCN2C(=O)c2sccc2C)cc1 (stereo not drawn)	i	35µM*	2%	/	i
O=C(Nc1ccccc1)OCC1CCCO1 (stereo not drawn)	i	3%	2%	/	i
Cc1c(C(=O)N2CCN(c3ccccc3F)CC2)sc2nc(-c3ccccc3)cn12	i	14µM*	8%	6%	i
O=C(CC1C(=O)OCCN1Cc1ccccc1)Nc1cccc(C(F)(F)F)c1 (stereo not drawn)	i	18µM*	/	/	i
Cc1ccccc1CS(=O)(=O)c1ncc(Cl)c(C(=O)Nc2ccc(F)cc2)n1	i	11µM*	-1%	-79%	i
FC(F)(F)c1ccccc1NC(=S)OC1CCC12CCC(c1ccccc1)CC2 (stereo not drawn)	/	/	/	/	i
COc1ccc(-c2oc3ccc(N4CCOCC4)cc3c2/C=C/c2ccc(OC)c(OC)c2)cc1	i	11%	2%	1%	13µM*
Oc1ccc(Nc2ccc3ccccc3c2)cc1	i	22µM*	-22%	/	i
O=C(Nc1ccc2ccccc2c1)NC1CCCCN(Cc2cccc(Cl)c2)C1=O (stereo not drawn)	/	/	/	/	i
Cc1ccc(-c2cc(O)cc3sc(=O)oc23)cc1C	/	11µM*	-18%	?	i
CC(C)(C)c1ccc(OCCNC(=S)Nc2ccccc2)cc1	i	13µM*	-1%	14%	i
CCOc1ccc(C(=O)NCC(=O)N2CCN(Cc3ccccc3)CC2)cc1	i	-5%	-12%	/	i
Cc1cc(Cl)ccc1OCC(=O)N(Cc1ccco1)Cc1ccccc1F	i	-7%	/	/	?
C=CCN1C(=O)[C@@H](CC(=O)NCC2CCCCC2)[C@]2(C(=O)OCC)CCCCC/C=C/12	/	/	/	/	i
CCOC(=O)C1=CCN(S(=O)(=O)c2ccccc2)C1c1ccccc1 (stereo not drawn)	i	?	5%	/	i
Cc1c(C(=O)N2CCN(CC(=O)Nc3ccccc3Cl)CC2)oc2ccc(Br)cc12	i	13µM*	-6%	?	i
O=C(Nc1nc(-c2ccccn2)cs1)c1cc2ccccc2o1	i	?	?	-6%	i
O=C(CCC(=O)N1CCN(c2ccc(F)cc2)CC1)N1CCN(c2ccc(F)cc2)CC1	i	0%	10%	6%	i
CC(C)COc1ccc(C(=O)N2CCC(c3nc4ccccc4s3)CC2)cc1	i	0%	/	/	?
Cc1cc(C)n2c(SCC#N)nnc2n1	i	17%	-7%	0%	i
CCOC(=O)N1C(=O)C[C@](Sc2ccc(OC)cc2)(C(=O)N2CCOCC2)[C@H]1c1ccc(OC)cc1	/	/	/	/	i
CCO[C@H]1OC(C(N)=O)=C[C@@H](c2ccc(Br)cc2)[C@@H]1CCCO	i	23%	2%	1%	i
